Compounds with a hit are over-represented: about 6.8% of the library has one in this group of screens.
Pf Dd2 growth: blocks growth of Plasmodium falciparum Dd2 parasites. AID 1159554. activity change, % at 10 µM. hit rate 2.3% among 94,000. P. falciparum Dd2 growth, SYBR Green, 72 h; hits give low values; in the data active means activity change below about -80%; inconclusive means no clear call, values can overlap the other calls
T cruzi growth-1: T. cruzi proliferation inhibition. inhibition, % at 8.34 µM. hit rate 5.9% among 77,000. T. cruzi beta-gal in NIH3T3, GalScreen luminescence, 90 h. AID 624255;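 active means mean inhibition above about 93%, with at least 55% of replicates each passing it, limit read from the data, passing the limit was not always enough; inconclusive means only one of those two conditions holds; inactive means neither condition holds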
C diff growth: C. difficile growth inhibition | Clostridium difficile clinical isolate growth, OD600, 24 h; hits give low values | growth activity, negative = inhibition, % at 16 µg/mL (by protocol) | hit rate 0.25% among 86,000;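 active means mean growth activity at or below -80% and every replicate also at or below -80%; inconclusive means mean at or below -80% but some replicate above -80%; inactive means mean growth activity above -80%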
T cruzi growth-2: blocks T. cruzi growth in NIH3T3 host cells; shares compounds with T cruzi growth-1; T. cruzi beta-gal in NIH3T3, GalScreen luminescence, 90 h; inhibition, % at 8.35 µM; hit rate 72% among 5,600; AID 651739;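 active means mean replicate inhibition above about 95% and at least 55% of replicates individually reaching it, limit read from the data; inconclusive means only one of the two criteria is met; inactive means neither criterion is met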
T cruzi growth-3: blocks T. cruzi growth in NIH3T3 host cells | shares compounds with T cruzi growth-1 | T. cruzi beta-gal in NIH3T3, GalScreen luminescence, 90 h | inhibition, % at 2.09 µM | hit rate 21% among 5,600 | AID 651740;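 active means mean inhibition above about 95%, with at least 55% of replicates also reaching it, limit read from the data; inconclusive means meets just one of the two conditions; inactive means meets neither condition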
3T3 cytotox: kills mouse NIH/3T3 fibroblasts; shares compounds with T cruzi growth-1; NIH/3T3 viability, CellTiter-Glo ATP luminescence, 90 h; hit rate 14% among 5,600; cytotoxicity (signal decrease), % at 8.35 µM;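 active means mean signal decrease across replicates above about 35% based on untreated-well scatter, with enough replicates individually passing, limit read from the data; inconclusive means no rule stated though some were filed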
NIH3T3 tox 2: kills mouse NIH/3T3 fibroblasts; shares compounds with T cruzi growth-1; NIH/3T3 viability, CellTiter-Glo ATP luminescence, 90 h; inhibition, % at 24.9 µM; hit rate 56% among 5,600;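 active means mean loss of cell viability signal at or above a set limit, and enough replicates individually reaching it; inconclusive means meets only the mean limit or only the replicate share; inactive means meets neither condition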
Each line names hits and unclear results; the compound was inactive in the other large screens (follow-up assays come after a bar, where shown); ! = a repeat was not active.

Cc1ccc(S(=O)(=O)N(C)C[C@@H]2OCCCC[C@@H](C)Oc3ccc(NS(=O)(=O)c4ccccc4)cc3C(=O)N([C@H](C)CO)C[C@H]2C)cc1	none
COc1ccc(-c2ccc([C@H]3[C@H](C#N)N(C(=O)NC4CCCC4)[C@H]3CO)cc2)cc1	T cruzi growth-1 inconclusive | T cruzi growth-2 inactive | T cruzi growth-3 inactive | 3T3 cytotox inactive | NIH3T3 tox 2 inactive
CC(C)C#Cc1ccc([C@@H]2[C@H](C#N)N(C(=O)c3cccc(F)c3)[C@H]2CO)cc1	T cruzi growth-1 inconclusive | T cruzi growth-2 inactive | T cruzi growth-3 106.3 | 3T3 cytotox inactive | NIH3T3 tox 2 78.5
CC(=O)N1[C@H](CO)[C@@H](c2ccccc2)C12CN(Cc1ccc(Cl)cc1)C2	none (no result: T cruzi growth-1)
CCCNC(=O)N1CC2(CCN(CC3CC3)CC2)c2c(n(C)c3cc(OC)ccc23)[C@H]1CO	none (no result: T cruzi growth-1)
CCCNC(=O)N1[C@H](C#N)[C@H](c2ccc(C3=CCCCC3)cc2)[C@@H]1CO	Pf Dd2 growth inconclusive, T cruzi growth-1 99 | T cruzi growth-2 101 | T cruzi growth-3 116 | 3T3 cytotox inactive | NIH3T3 tox 2 33
COc1ccccc1S(=O)(=O)Nc1ccc2c(c1)OC[C@H](C)NC[C@H](C)[C@H](OC)CN(C)C2=O	none (no result: C diff growth)
Cc1cc(C(=O)Nc2cccc3c2O[C@H](CN(C)Cc2ccc(C(F)(F)F)cc2)[C@H](C)CN([C@H](C)CO)C3=O)n(C)n1	none
C[C@@H]1CN([C@@H](C)CO)C(=O)c2cc(/C=C/c3ccccc3)cnc2O[C@@H]1CN(C)Cc1ccncc1	none
C[C@H]1CN([C@@H](C)CO)C(=O)c2cc(C#Cc3ccccc3F)cnc2O[C@@H]1CN(C)S(=O)(=O)c1ccccc1	T cruzi growth-1 128.0 | T cruzi growth-2 110.2 | T cruzi growth-3 inactive | 3T3 cytotox 60.5 | NIH3T3 tox 2 47.2
COc1ccc(-c2cnc3c(c2)C(=O)N([C@H](C)CO)C[C@H](C)[C@H](CN(C)C(=O)C2CCCCC2)O3)cc1	none (no result: T cruzi growth-1)
CCCNC(=O)N(C)C[C@H]1Oc2cc(-c3cncnc3)ccc2S(=O)(=O)N([C@@H](C)CO)C[C@H]1C	none (no result: T cruzi growth-1)
C[C@@H]1CN([C@H](C)CO)C(=O)Cc2cc(NC(=O)NC3CCCCC3)ccc2O[C@H]1CN(C)S(=O)(=O)c1cn(C)cn1	none
Cc1cccc(-c2ccc([C@H]3[C@H]4CN(C(=O)NC(C)C)CCCCN4[C@H]3CO)cc2)c1	T cruzi growth-1 99 | T cruzi growth-2 inactive | T cruzi growth-3 inactive | 3T3 cytotox inactive | NIH3T3 tox 2 inactive
OC[C@H]1[C@@H](c2ccc(C3=CCCC3)cc2)[C@@H]2CN(Cc3ccncc3)CCCCN12	none
CC(C)NC(=O)N(C)C[C@@H]1Oc2ccc(NC(=O)C3CCCCC3)cc2CC(=O)N([C@H](C)CO)C[C@H]1C	none
CNC[C@H]1Oc2cc(C#Cc3ccc(OC)cc3)ccc2S(=O)(=O)N([C@@H](C)CO)C[C@@H]1C	T cruzi growth-1 109 | T cruzi growth-2 103 | T cruzi growth-3 inactive | 3T3 cytotox inactive | NIH3T3 tox 2 105
C[C@@H]1CN([C@@H](C)CO)C(=O)c2cc(NC(=O)Nc3ccc(C(F)(F)F)cc3)ccc2O[C@H]1CN(C)Cc1ccc(-c2ccccc2)cc1	T cruzi growth-1 104 | T cruzi growth-2 102 | T cruzi growth-3 inactive | 3T3 cytotox inactive | NIH3T3 tox 2 105
O=C(C1CCCCC1)N1CC[C@@H]2[C@H]1c1cc(C#Cc3ccc(F)cc3)ccc1N[C@@H]2CO	T cruzi growth-1 106 | T cruzi growth-2 104 | T cruzi growth-3 inactive | 3T3 cytotox inactive | NIH3T3 tox 2 104
C[C@H]1CN([C@@H](C)CO)C(=O)c2cc(C#Cc3ccncc3)cnc2O[C@H]1CN(C)C(=O)CN(C)C	none (no result: T cruzi growth-1)
C[C@@H]1CCCCO[C@H](CN(C)C(=O)Nc2cccc3ccccc23)[C@H](C)CN([C@@H](C)CO)C(=O)c2cc(NC(=O)Nc3ccc(C(F)(F)F)cc3)ccc2O1	T cruzi growth-1 109 | T cruzi growth-2 111 | T cruzi growth-3 113 | 3T3 cytotox inactive | NIH3T3 tox 2 inactive
C[C@H]1CN([C@@H](C)CO)C(=O)c2cc(NC(=O)Nc3ccc(F)cc3)ccc2O[C@@H]1CN(C)C(=O)Nc1ccc2c(c1)OCO2	none
